We go through 40 compounds from PubChem BioAssay (EPA / NIEHS).

Results filed as inconclusive are left out. Calls of active or inactive are those of the source. How the source made its calls: active means hit-call score of the fitted dose curve at least 0.9, where 1 is the maximum; inconclusive means response in the unintended direction; inactive means score below 0.9.

The nature of the test: ATG_M_06_TRANS: Attagene TRANS-FACTORIAL HepG2 Assay for M06 Transcription Factor (Internal Marker) (AID 2282983). The note with it: HepG2 Attagene TRANS M06 internal marker reporter. The procedure:
ATG_TRANS is a cell-based, multiplexed-readout assay that uses HepG2, a human liver cell line, with measurements taken at 24 hours after chemical dosing in a 24-well plate.ATG_M_06_TRANS is one of 30 assay component(s) measured or calculated from the ATG_TRANS assay. It is designed to make measurements of mRNA induction, a form of inducible reporter, as detected with fluorescence intensity signals by Reverse transcription polymerase chain reaction (RT-PCR) and Capillary electrophoresis technology.Data from the assay component ATG_M_06_TRANS was analyzed into 1 assay endpoint. This assay endpoint, ATG_M_06_TRANS, was analyzed in the positive analysis fitting direction relative to DMSO as the negative control and baseline of activity. Using a type of inducible reporter, measures of mRNA for gain-of-signal activity can be used to understand the background control at the transcription factor-level as they relate to the gene . Furthermore, this assay endpoint can be referred to as a secondary readout, because this assay has produced multiple assay endpoints where this one serves a background control function. To generalize the intended target to other relatable targets, this assay endpoint is annotated to the background measurement intended target family, where the subfamily is internal marker.
Human liver HepG2 cells are transiently transfected with multiple reporter transcription units (MRTUs) in 6-well plates using FuGene 6 reagent (Roche; 3 ml FuGene/1 mg DNA). The MRTU constructs are regulated by a cis-regulating element (promoter). […] A major difference between the CIS and TRANS system is that in CIS activities of endogenous TFs are measured, whereas the TRANS assay evaluates changes in activities of exogenous, chimeric NR-Gal4 proteins. […] At the end of 24 hour incubation, total RNA was isolated using TriZol reagent (Invitrogen). The isolated RNA is then reverse-transcribed using oligo(dT) primer and Mo-MLV reverse transcriptase (Invitrogen) with DNAse I (Ambion) treatment for 30 min. The one-tenth of the produced cDNA was amplified by PCR using Taq DNA polymerase (Invitrogen) and two reporter sequence-specific primers. The PCR products were fluorescently labeled by primer extension with 6-arboxyfluorescein (6-FAM) 5'-labeled reporter sequence-specific primer (2 min at 95 C, 20 s at 68 C and 10 min at 72 C) and these products were digested with 5U of HpaI (New England Biolabs) for 2h at 37 C. The fragments were purified using Qiaquick PCR columns (Qiagen), analyzed on an ABI 3130xL genetic analyzer (Applied Biosystems) with peak positions identified by using a set of X-rhodamine (ROX)-labeled MapMarker1000 molecular weight standards (BioVentures). The raw capillary electrophoresis data was processed using Attagraph software (Attagene).
For the compound `CN(C)Cc1ccccc1O`, the compound was called inactive.

Consider `O=C(O)C(F)(F)C(F)(F)C(F)(F)C(F)(F)C(F)(F)C(F)(F)C(F)(F)C(F)(F)C(F)(F)C(F)(F)C(F)(F)C(F)(F)C(F)(F)F`, for which the compound was classed as inactive.

With `O=C(O)C(F)(F)C(F)(F)F`, the compound was classed as inactive.

Consider `FC(F)(F)C(F)(F)C(F)(F)C(F)(F)C(F)(F)C(F)(F)C(F)(F)I`, for which the outcome was inactive. The entry for `O=C(O)C(F)(F)C(F)(F)C(F)F` is “inactive”; for `O=C(C=Cc1ccccc1)OCC=Cc1ccccc1` it is “inactive”. Turning to `OCC(F)(F)C(F)(F)C(F)(F)C(F)F`, the compound was called inactive. The entry for `Oc1ccc(Nc2ccccc2)cc1` is “inactive”; for `CCCCCCCCC(F)(F)C(F)(F)C(F)(F)C(F)(F)C(F)(F)C(F)(F)F` it is “inactive”; for `O=C(CC(=O)C(F)(F)C(F)(F)F)C(F)(F)F` it is “inactive”. The entry for `CCO[Si](CCC(F)(F)C(F)(F)C(F)(F)C(F)(F)C(F)(F)C(F)(F)F)(OCC)OCC` is “inactive”; for `Cc1ccc(S(=O)(=O)NCl)cc1` it is “inactive”.

With `O=C(O)C(F)(F)C(F)(F)C(F)(F)C(F)(F)C(F)(F)C(F)(F)C(F)(F)C(F)(F)Cl`, the compound was called inactive. The entry for `C(=C(c1ccccc1)c1ccccc1)c1ccccc1` is “inactive”; for `FC(F)(F)C(F)(F)C(F)(F)C(F)(F)CCI` it is “inactive”; for `CCCCOCCOCCOC(=O)CCCCC(=O)OCCOCCOCCCC` it is “inactive”. The entry for `CC(C)OC(=O)c1ccccc1C(=O)OC(C)C` is “inactive”; for `O=C(O)C(F)(F)C(F)(F)C(F)(F)F` it is “inactive”.

In the case of `CC(CCl)OP(=O)(OC(C)CCl)OC(C)CCl` (stereo not given), the result was inactive.

For the compound `CCCCCCS`, the compound was called inactive. As for `COC(=O)CCC(F)(F)C(F)(F)C(F)(F)C(F)(F)F`, the entry is “inactive”; as for `N=C(N)C(F)(F)C(F)(F)C(F)(F)C(F)(F)C(F)(F)C(F)(F)C(F)(F)F`, “inactive”. With `O=C(O)C(F)(F)C(F)(F)C(F)(F)C(F)(F)F`, the compound was called inactive. For the compound `O=P(O)(O)OCCC(F)(F)C(F)(F)C(F)(F)C(F)(F)C(F)(F)C(F)(F)F`, the result was inactive. As to `c1ccc(B(c2ccccc2)c2ccccc2)cc1`, the result was inactive. The entry for `C=CC(=O)OCC(F)(F)C(F)(F)C(F)(F)C(F)(F)C(F)(F)C(F)(F)C(F)(F)F` is “inactive”; for `C=C(C)C(=O)OCC(F)(F)C(F)(F)C(F)(F)F` it is “inactive”. For `CC(=O)Nc1ccc(N=Nc2cc(C)ccc2O)cc1`, the compound was classed as inactive. As for `CCCCCCOC(=O)c1ccccc1`, the entry is “inactive”; as for `CC(Cc1ccc(O)c(O)c1)C(C)Cc1ccc(O)c(O)c1` (stereo not given), “inactive”; as for `OCC(F)(F)C(F)(F)C(F)(F)F`, “inactive”.

Turning to `FC(F)(F)C(F)(F)C(F)(F)C(F)(F)C(F)(F)C(F)(F)C(F)(F)C(F)(F)F`, the result was inactive. With `OC[C@@H](O)[C@@H](O)[C@H](O)[C@@H](O)CO`, the compound was classed as inactive.

Turning to `O=C(O)C(F)(F)C(F)(F)C(F)(F)C(F)(F)C(F)(F)C(F)(F)C(F)(F)C(F)(F)C(F)(F)C(F)(F)C(F)(F)C(F)(F)F`, the result was inactive.

On to `Cc1cccc(N(C)C)c1`, for which the compound was classed as inactive. Take `O=C(O)C(F)(OC(F)(F)C(F)(OC(F)(F)C(F)(F)C(F)(F)F)C(F)(F)F)C(F)(F)F` (stereo not given): the compound was called inactive. The entry for `O[Si](c1ccccc1)(c1ccccc1)c1ccccc1` is “inactive”. As for `O=C(O)C(F)(F)C(F)(F)OC(F)(F)F`, the entry is “inactive”. `C#C[C@]1(O)CC[C@H]2[C@@H]3CCc4cc(OC)ccc4[C@H]3CC[C@@]21C`: the compound was classed as inactive. The entry for `Cc1ccc(S(=O)(=O)OCC(F)(F)C(F)(F)C(F)(F)C(F)(F)C(F)(F)C(F)F)cc1` is “inactive”.
